For seven molecules, z-score and composite z-score results are on record in PubChem BioAssay.

A short description of assay [1]: compound effects on lung adenocarcinoma cell viability – A549, calcein-AM fluorescence, 48 h, basal, profiling panel (AID 1162). Also: test concentration not given here. The following applies: higher = more signal.
The nature of assay [2]: compound effects on differentiated 3T3-L1 adipocyte viability – cell-based, 3T3-L1 adipocytes, calcein-AM fluorescence, 48 h, basal, profiling panel (AID 1163). Also: test concentration not given here. Conditions: 3T3-L1 adipocytes viability, higher = more signal.
Assay [3] can be described thus: compound effects on hepatocellular carcinoma cell viability – HepG2, calcein-AM fluorescence, 48 h, basal, profiling panel (AID 1164). Also: test concentration not given here. The following applies: higher = more signal.
A short description of assay [4]: compound effects on multiple myeloma cell viability – MM1S, calcein-AM fluorescence, 48 h, basal, profiling panel (AID 1165). Also: test concentration not given here. Conditions: higher = more signal.
The nature of assay [5]: calcein-AM signal in unstimulated myeloma cells – cell-based, calcein-AM fluorescence, 48 h, PK04 Diversity Set, profiling panel (AID 1166).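 Also: cells grown under basal conditions without added stimulus; test concentration not given here.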 Conditions: RPMI8226 myeloma viability, higher = more signal.
Assay [6] in a line: JC-1 mitochondrial signal, unstimulated HepG2 cells – cell-based, JC-1 fluorescence, 24 h, 100 nL compound, profiling panel (AID 1167). Also: test concentration not given here. The following applies: HepG2 mitochondrial potential, higher = more signal.
A short description of assay [7]: JC-1 mitochondrial signal, unstimulated adipocytes – cell-based, JC-1 fluorescence, 3T3-L1 adipocytes, 24 h, 100 nL compound, profiling panel (AID 1168). Also: test concentration not given here. The following applies: JC-1 mitochondrial fluorescence, higher = more signal, called active from +8 up or from −8 down.
The nature of assay [8]: JC-1 mitochondrial signal, unstimulated myeloma cells – cell-based, JC-1 fluorescence, RPMI8226, 24 h, 100 nL compound, profiling panel (AID 1169). Also: test concentration not given here. The following applies: JC-1 mitochondrial potential fluorescence, higher = more signal.
The nature of assay [9]: JC-1 mitochondrial signal, unstimulated MM1S myeloma – cell-based, JC-1 fluorescence, 24 h, 100 nL compound, profiling panel (AID 1170). Also: test concentration not given here. The following applies: MM1S mitochondrial potential, higher = more signal.
A short description of assay [10]: resazurin metabolic signal in A549 cells – cell-based, resazurin fluorescence, 24 h, PK04 Diversity Set, profiling panel (AID 1171). Also: test concentration not given here. Conditions: A549 viability, higher = more signal, called active from +8 up or from −8 down. (In general: The colour change of resazurin is a common sign of viable cells or microbes.)
Assay [11] in a line: resazurin metabolic signal in HepG2 cells – cell-based, resazurin fluorescence, 24 h, PK04 Diversity Set, profiling panel (AID 1172). Also: test concentration not given here. The following applies: HepG2 viability, higher = more signal.
The nature of assay [12]: budding yeast growth changes without added modifier – OD600, strain BY4716, 24 h, basal condition, primary screen (AID 1173). The following applies: S. cerevisiae BY4716 growth, OD600, 24 h; higher = more signal, called active from +8 up or from −8 down.
The nature of assay [13]: viability profiling in MM1S myeloma cells – cell-based, resazurin fluorescence, basal, 24 h, PK04 Diversity Set, profiling panel (AID 1174). Also: test concentration not given here. Conditions: higher = more signal, called active from +8 up or from −8 down.
Assay [14] concerns the target Dihydroorotate dehydrogenase (quinone), mitochondrial (Plasmodium falciparum (isolate 3D7)) (UniProt Q08210). Briefly: inhibition of P. falciparum DHODH – biochemical, C-terminal His tag, absorbance 600 nm, primary screen (AID 1175).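 Also: recombinant parasite enzyme with a five histidine tag at its C terminus; test concentration not given here.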 The following applies: PfDHODH enzyme, DCIP absorbance 600 nm; higher = more signal, called active from +8 up or from −8 down.
Assay [15] is described as follows: inhibition of PAO1 biofilm formation – strain PAO1, LB-PBS medium, absorbance 600 nm, primary screen (AID 1176). Also: test concentration not given here. The following applies: P. aeruginosa PAO1 growth/biofilm, A600, 12 h; higher = more signal.
A short description of assay [16]: growth modulation of vineyard yeast isolate – strain RM11-1a, OD600, basal, 24 h, primary screen (AID 1177).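 Also: cultures grown under basal conditions with no added stressor; test concentration not given here.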 The following applies: S. cerevisiae RM11-1a growth, OD600, 24 h; higher = more signal, called active from +8 up or from −8 down.
A short description of assay [17]: growth of efflux-deficient E. coli DRC39 – strain DRC39, OD650, 24 h, E. coli filamentation inducers, primary screen (AID 1178).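 Also: growth measured as culture turbidity by optical density at 650 nm; test concentration not given here.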 The following applies: E. coli DRC39 acrAB, higher = more signal, called active from +8 up or from −8 down.
Assay [18] in a line: growth of efflux-deficient E. coli DRC39 – strain DRC39, OD650, 48 h, E. coli filamentation inducers, primary screen (AID 1179).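 Also: screen aims at cell division blockers that make cells filament.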 Conditions: E. coli DRC39 delta-acrAB growth, higher = more signal, called active from +8 up or from −8 down.
Assay [19] can be described thus: viability profiling in RPMI8226 myeloma cells – cell-based, resazurin fluorescence, basal, 24 h, PK04 Diversity Set, profiling panel (AID 1180).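 Also: RPMI8826 multiple myeloma cell line at 5000 cells per well; test concentration not given here.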 Conditions: higher = more signal.
Assay [20] concerns the target E3 ubiquitin-protein ligase XIAP (Homo sapiens) (UniProt P98170). The assay can be described thus: small molecules binding XIAP protein – biophysical, small-molecule microarray, fluorescence 635 nm, primary screen (AID 1181).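 Also: score merges 667 nm emission and signal to noise over triplicate slides.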 Conditions: higher = more signal.

Several values for one entry are separate records, joined by “and”; a condition that tells them apart may be missing. Equal entries are not always repeated. Activity calls are given as the source filed them. Unless noted, no rule for the calls is given here.

Chain of Dihydroorotate dehydrogenase (quinone), mitochondrial (Plasmodium falciparum (isolate 3D7)) (Q08210 whole entry, looked up): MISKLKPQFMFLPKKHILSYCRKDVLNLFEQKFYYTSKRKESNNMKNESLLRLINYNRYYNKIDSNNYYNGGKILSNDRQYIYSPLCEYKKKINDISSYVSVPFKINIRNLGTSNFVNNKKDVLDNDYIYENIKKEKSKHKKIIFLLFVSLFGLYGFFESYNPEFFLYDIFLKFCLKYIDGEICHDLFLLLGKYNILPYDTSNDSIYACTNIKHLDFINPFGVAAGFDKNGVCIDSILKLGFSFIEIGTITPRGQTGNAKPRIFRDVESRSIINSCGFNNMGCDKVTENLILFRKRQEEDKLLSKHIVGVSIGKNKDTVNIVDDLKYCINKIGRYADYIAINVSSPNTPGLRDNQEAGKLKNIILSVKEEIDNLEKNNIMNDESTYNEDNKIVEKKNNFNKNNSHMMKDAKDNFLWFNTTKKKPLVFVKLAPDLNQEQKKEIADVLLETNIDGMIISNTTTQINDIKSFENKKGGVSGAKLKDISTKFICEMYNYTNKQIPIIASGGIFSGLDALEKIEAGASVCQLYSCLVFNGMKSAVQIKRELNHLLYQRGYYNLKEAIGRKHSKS
Chain of E3 ubiquitin-protein ligase XIAP (Homo sapiens) (P98170 whole entry, looked up): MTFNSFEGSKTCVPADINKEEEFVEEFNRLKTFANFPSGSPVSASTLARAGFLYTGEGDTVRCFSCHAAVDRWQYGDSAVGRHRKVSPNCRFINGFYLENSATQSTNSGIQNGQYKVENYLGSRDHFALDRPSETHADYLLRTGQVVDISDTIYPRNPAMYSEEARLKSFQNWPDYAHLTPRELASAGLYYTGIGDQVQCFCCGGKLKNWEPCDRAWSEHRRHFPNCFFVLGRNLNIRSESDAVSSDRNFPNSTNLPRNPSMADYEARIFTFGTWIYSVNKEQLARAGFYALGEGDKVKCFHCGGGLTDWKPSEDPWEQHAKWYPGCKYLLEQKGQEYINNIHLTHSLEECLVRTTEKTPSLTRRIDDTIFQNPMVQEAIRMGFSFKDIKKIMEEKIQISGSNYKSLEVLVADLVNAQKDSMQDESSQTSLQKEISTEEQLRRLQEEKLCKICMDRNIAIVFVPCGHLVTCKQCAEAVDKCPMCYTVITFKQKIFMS

With `C#CCN1C(/C=C/c2ccccc2)C(=O)OC[C@H]1c1ccccc1` (stereo not given in full), the z-score in [1] is -0.002 and -0.112; in assay [2], 1.74 and 0.227; in assay [3] it was -0.0288 and -0.167; in assay [4], -0.0906 and -0.0281; in [5], -0.712 and -1.8; in assay [6], 1.04 and 0.221. The z-score in assay [7] is 1.37 (inactive) and 0.0383 (inactive); in [8], -0.749 and 0.481; in assay [9], -0.328 and -1.12; in assay [10], -0.925 (inactive) and 1.15 (inactive); in assay [11] it was 0.0256 and 1.82; in [12], -5.79 (inactive) and -4.84 (inactive). For the same molecule, the z-score was 0.911 (inactive) and 0.42 (inactive) in assay [13]; -0.73 (inactive) in [15]; -2.77 (inactive) and -0.151 (inactive) in [16]; 2.04 (inactive) and 0.715 (inactive) in assay [17]; 0.639 (inactive) and -0.294 (inactive) in assay [18]; 0.681 and 1.36 in assay [19]. The composite z-score in assay [14] is -3.42 (inactive) and -0.43 (inactive); in [20], 0.0727 and -0.0871.

Consider `C=CCN(CCCCC)C(=O)C1N(c2c(Cl)cccc2CO)C(=O)C2C(C(=O)O)C3C=CC21O3` (stereo not given), for which the z-score in [1] is 0.91 and 0.677; in assay [2] it was 1.58 and 0.498; in [3], -0.841 and -0.469; in assay [4], 1 and 0.892; in [5] it was -1.09; in assay [6], -0.828 and -1.37. Further, the z-score in [7] is -0.438 (inactive) and -0.55 (inactive); in [8], 0.0653 and 0.469; in assay [9] it was 0.223 and 1.03; in [10] it was -1.5 (inactive) and -1.33 (inactive); in [11] it was -1.63 and -0.873; in assay [12], 0.0191 (inactive) and -0.402 (inactive). For the same molecule, the z-score in assay [13] was -1.48 (inactive) and -0.932 (inactive); in assay [15] it was -0.441 (inactive) and -0.578 (inactive); in [16], 0.501 (inactive) and 0.477 (inactive); in [17], -0.957 (inactive) and -1.11 (inactive); in assay [18], -0.992 (inactive) and -1.16 (inactive); in assay [19], -1.52 and -1.3. Further, the composite z-score is 0.564 (inactive) and -1.24 (inactive) in assay [14]; -0.237 and -0.0414 in assay [20].

For the molecule `C[N+](C)(C)CCCCCCNC(=O)[C@H]1C[C@H]2C(=O)N[C@@H](CCCC[N+](C)(C)C)C(=O)N2[C@H]1c1cccc(OCCO)c1`, the z-score in assay [1] is 0.47 and -0.453; in [2] it was -0.32 and -0.34; in assay [3] it was 0.427 and -0.245; in assay [4], 0.0606 and -0.353; in assay [5], 0.366 and 0.635; in [6], -0.112 and -1.53. Besides, the z-score in assay [7] is 0.418 (inactive) and 0.566 (inactive); in [8], -0.192 and 0.231; in assay [9] it was -0.644 and -0.272; in [10], -0.154 (inactive) and -0.311 (inactive); in assay [11], -0.402 and -0.0872; in assay [12], -0.255 (inactive) and 0.763 (inactive). The z-score is 0.737 (inactive) and -0.541 (inactive) in assay [13]; -0.366 (inactive) and 0.146 (inactive) in assay [15]; 0.297 (inactive) and 1.2 (inactive) in assay [16]; 1.04 (inactive) and -0.0715 (inactive) in [17]; 1.47 (inactive) and -0.451 (inactive) in assay [18]; 0.455 and -1.29 in assay [19]. Further, the composite z-score in assay [14] was -2.69 (inactive) and -1.29 (inactive); in [20], -0.0553 and -0.0559.

With `COCn1c2ccccc2c2nnc(C(C)=O)nc21`, the z-score in assay [1] was -0.337 and -0.197; in assay [2], 0.745 and 0.622; in [3], -0.786 and -0.47; in [4] it was -0.32 and -0.151; in assay [5], -2.16 and -1.74; in assay [6] it was -2.92 and -0.761. The z-score in [7] is 0.0492 (inactive) and 0.883 (inactive); in assay [8] it was -0.79 and -0.473; in [9], -0.189 and -0.639; in assay [10] it was -0.181 (inactive) and -0.856 (inactive); in assay [11], -0.159 and -0.565; in [12], -1.93 (inactive) and -2 (inactive). Besides, the z-score in assay [13] is -0.0104 (inactive) and 0.0255 (inactive); in [15], -0.907 (inactive) and -0.576 (inactive); in assay [16], 0.204 (inactive) and -0.16 (inactive); in assay [17], -1.12 (inactive) and -1.17 (inactive); in assay [18] it was -1.07 (inactive) and -1.34 (inactive); in assay [19], -0.261 and -0.35. Moreover, the composite z-score is -2.39 (inactive) and -2.01 (inactive) in assay [14]; -0.0095 and -0.065 in assay [20].

Take `C=CCN(C(=O)C1N(CCOCCO)C(=O)C2C(C(=O)O)C3C=CC21O3)c1ccc(OC)cc1` (stereo not given): the z-score in [1] was -0.0891 and 0.163; in [2], -0.24 and 0.366; in assay [3] it was 0.136 and 0.857; in assay [4], 0.963 and -0.688; in [5], -0.25 and 0.0863; in assay [6] it was 0.191 and -1.15. Moreover, the z-score is 0.124 (inactive) and 1.32 (inactive) in assay [7]; -0.0484 and 0.126 in [8]; 1.01 and 0.642 in assay [9]; -0.237 (inactive) and 0.168 (inactive) in [10]; 0.0057 and 0.18 in assay [11]; -0.174 (inactive) and -0.731 (inactive) in assay [12]. Besides, the z-score was 0.267 (inactive) and -0.0413 (inactive) in [13]; -0.276 (inactive) and -0.0963 (inactive) in [15]; -0.478 (inactive) and -0.298 (inactive) in [16]; 0.556 (inactive) and 1.24 (inactive) in [17]; 0.2 (inactive) and 0.638 (inactive) in assay [18]; -0.0424 and 0.0858 in [19]. In addition, the composite z-score in assay [14] is -0.511 (inactive) and -4.53 (inactive); in [20], 0.0637 and 0.0264.

Regarding `COC(=O)C1=C(C)N(Cc2ccccc2)C2=C3C(=O)N(c4ccccc4)C(=O)[C@@H]3[C@@](O)(C(=O)OC)C(=O)N2[C@@H]1c1ccccc1`, the z-score in assay [1] was 1.52 and 2.18; in [2] it was 0.0671 and 1.01; in assay [3], 0.286 and -0.126; in assay [4] it was -0.532 and 0.354; in [5] it was 0.585 and 1.26; in assay [6], 0.889 and 1.68. Further, the z-score in assay [7] is 0.143 (inactive) and 1.26 (inactive); in assay [8], -0.87 and -0.111; in [9], 0.702 and 0.136; in assay [10], 0.497 (inactive) and 0.767 (inactive); in assay [11], 0.941 and 0.879; in assay [12] it was -1.31 (inactive) and -2.61 (inactive). The z-score in assay [13] was 0.463 (inactive) and 1.02 (inactive); in [15], -0.847 (inactive); in assay [16], -0.305 (inactive) and -1.62 (inactive); in assay [17] it was 0.284 (inactive) and 1.07 (inactive); in assay [18], -0.23 (inactive) and 1.2 (inactive); in [19] it was 0.698 and 0.334. Also, the composite z-score was -0.0764 (inactive) and -0.563 (inactive) in assay [14]; 0.122 and 0.0178 in assay [20].

For `CCOC(=O)[C@H](Cc1ccccc1)NC(=O)CCC1CC(OC(=O)NCc2cccc3ccccc23)CC2(CCCC(COC(=O)NCCCN3CCCC3=O)O2)O1` (stereo not given in full), the z-score in assay [1] was 2.08; in assay [2] it was 0.0309; in assay [3], -0.93; in assay [4] it was -0.0157; in assay [5], -0.178; in [6], 0.397. The z-score in assay [7] is 0.17 (inactive); in [8] it was -0.195; in assay [9] it was -0.5; in assay [10], 0.811 (inactive); in assay [11] it was 0.968; in assay [12], -1.78 (inactive). The z-score is 1.07 (inactive) in assay [13]; 0.639 (inactive) in assay [15]; -0.697 (inactive) in assay [16]; -0.35 (inactive) in assay [17]; -0.209 (inactive) in [18]; 1.75 in [19]. Besides, the composite z-score in assay [14] is -1.19 (inactive); in assay [20] it was -0.336.
